{"source": "PubChem BioAssay AID624170", "about": "(National Center for Advancing Translational Sciences (NCATS), 2012)", "note": "The whole screen tested about 410,000 compounds, of which about 850 (0.21%) were called active. About 2% were inconclusive and are not listed. Calls come from the whole dose curve; as a rule, active = well fitted inhibition curve with a large enough effect; inconclusive = small, poorly fitted or top-dose-only effect, or another doubt; inactive = no such curve, though single readings can be large or run the other way. Only a selection was taken, and actives are over-represented in it overall. % is set by controls: 0 for no effect and ±100 for the full control effect; potency is the fitted concentration of half-maximal effect.", "data": [{"target": "Glutaminase kidney isoform, mitochondrial (Homo sapiens) (UniProt O94925)", "sequence (O94925 whole entry, looked up, canonical isoform)": "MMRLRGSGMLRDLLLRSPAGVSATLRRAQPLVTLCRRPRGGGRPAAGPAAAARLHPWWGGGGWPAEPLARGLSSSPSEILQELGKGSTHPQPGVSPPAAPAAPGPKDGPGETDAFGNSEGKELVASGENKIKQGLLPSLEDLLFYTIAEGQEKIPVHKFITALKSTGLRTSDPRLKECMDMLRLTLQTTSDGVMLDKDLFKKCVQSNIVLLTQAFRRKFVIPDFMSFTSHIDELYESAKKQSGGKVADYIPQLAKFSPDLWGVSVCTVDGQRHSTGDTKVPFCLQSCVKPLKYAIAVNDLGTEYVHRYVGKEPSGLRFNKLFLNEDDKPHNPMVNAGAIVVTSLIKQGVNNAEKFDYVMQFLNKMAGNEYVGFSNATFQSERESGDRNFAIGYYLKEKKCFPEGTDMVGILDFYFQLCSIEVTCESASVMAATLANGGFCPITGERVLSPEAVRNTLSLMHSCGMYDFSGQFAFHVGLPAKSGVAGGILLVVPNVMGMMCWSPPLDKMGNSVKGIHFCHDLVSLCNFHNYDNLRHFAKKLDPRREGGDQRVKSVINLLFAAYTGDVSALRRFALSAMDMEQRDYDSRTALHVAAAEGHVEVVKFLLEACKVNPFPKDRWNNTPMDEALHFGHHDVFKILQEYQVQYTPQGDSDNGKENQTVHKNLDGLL", "test": "qHTS for Inhibitors of Glutaminase (GLS)", "conditions": "GLS enzymatic activity, qHTS titration; series mostly up to 45.5 µM; activity change, negative = inhibition: at the top concentration", "how_it_was_run": "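hKGA; 45 mM KH2PO4 pH 8.2 + 0.02% Tween-20; cpd via pin tool; 1 mM Gln soln; GluOx/HRP/Amplex Red; RT 30 min; fluor. t0 & final.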", "values": [{"smiles": "COc1ccc(CNC(=O)C(Cc2ccccc2)n2cccc2)cc1", "note": "(stereo not given)", "activity change, negative = inhibition": "-3.68% (inactive)"}, {"smiles": "Cc1c(O)cc2c(c1C)O[C@](C)(CCC[C@H](C)CCC[C@H](C)CCCC(C)C)CC2", "activity change, negative = inhibition": "1.97% (inactive)"}, {"smiles": "CC(C)(C)c1ccc(S(=O)(=O)N2CCN(C(=O)c3cc(-c4ccc(Br)cc4)n[nH]3)CC2)cc1", "activity change, negative = inhibition": "1.4% (inactive)"}, {"smiles": "CC(=O)c1ccc(S(=O)(=O)NCCC(=O)N2CCN(c3ccccn3)CC2)cc1", "activity change, negative = inhibition": "0.816% (inactive)"}, {"smiles": "CC(C)OCCCNc1nc2c(c(=O)n(Cc3ccccc3F)c(=O)n2C)n1C", "Potency": "12.6 µM (active)"}, {"smiles": "Oc1ccc(/C=N/Nc2ccc(C(F)(F)F)cn2)cc1O", "Potency": "11.2 µM (active)"}, {"smiles": "O=[N+]([O-])c1c(NCCO)cc(Sc2nc3ccccc3s2)c2nonc12", "activity change, negative = inhibition": "-18.5% (inactive)"}, {"smiles": "O=C(O)c1ccc2c(c1)N(Cc1ccc(F)cc1)C(=O)c1ccccc1S2=O", "note": "(stereo not given)", "activity change, negative = inhibition": "-6.31% (inactive)"}, {"smiles": "O=C(Cn1nc(C(=O)O)c2ccccc2c1=O)Nc1ccc(F)cc1", "activity change, negative = inhibition": "-9.16% (inactive)"}, {"smiles": "CCOC(=O)c1ccc(NC(=O)CSc2nc3c([nH]c4ccccc43)c(=O)n2C)cc1", "activity change, negative = inhibition": "-2.03% (inactive)"}, {"smiles": "COc1cccc(-c2coc3cc4oc(=O)c(CC(=O)O)c(C)c4cc23)c1", "activity change, negative = inhibition": "14.3% (inactive)"}, {"smiles": "COCCCn1c(Cc2csc(Nc3cccc(Cl)c3)n2)nnc1SCC(=O)OC1CCCCC1", "Potency": "12.6 µM (active)"}, {"smiles": "Cn1cnc2c1c(=O)n(Cc1ccccc1C#N)c(=O)n2C", "activity change, negative = inhibition": "-19% (inactive)"}, {"smiles": "COc1ccc(CCC(=O)NCCc2csc(-c3ccc(Cl)cc3)n2)cc1", "activity change, negative = inhibition": "2.21% (inactive)"}, {"smiles": "Cc1ccc(S(=O)(=O)N2CCc3cc(C(=O)Nc4ccc(Cl)cc4C)ccc32)cc1", "activity change, negative = inhibition": "0.0645% (inactive)"}, {"smiles": "O=P(O)(O)OC[C@H](O)CO", "activity change, negative = inhibition": "-1.43% (inactive)"}, {"smiles": "CC(=O)OC[C@H]1O[C@@H](O[C@H]2[C@H](O)[C@@H](OC(=O)c3ccccc3C(=O)O)[C@H](O)O[C@@H]2COC(C)=O)[C@H](O)[C@@H](OC(=O)c2ccccc2C(=O)O)[C@@H]1O", "activity change, negative = inhibition": "-14.9% (inactive)"}, {"smiles": "CCN(CC)S(=O)(=O)c1ccc2c3c(cccc13)C(=O)S2", "activity change, negative = inhibition": "-7.06% (inactive)"}, {"smiles": "O=C(/C=C/c1cccc(F)c1)NC1CC1", "activity change, negative = inhibition": "4.05% (inactive)"}, {"smiles": "CC(=O)CC(c1ccccc1)C1C(=O)Oc2ccccc2C1=O", "note": "(stereo not given)", "activity change, negative = inhibition": "-1.12% (inactive)"}, {"smiles": "Cc1cc(C)c2c(c1)c(C)cc1nnc(SCC(=O)NCc3ccco3)n12", "activity change, negative = inhibition": "-0.984% (inactive)"}, {"smiles": "CN1CC(O)c2cc(N=NC(N)=O)c(O)cc21", "note": "(stereo not given)", "activity change, negative = inhibition": "4.71% (inactive)"}, {"smiles": "O=C(O)CCC(=O)O", "activity change, negative = inhibition": "-1.49% (inactive)"}, {"smiles": "CCOC(=O)CSc1nc2c(c(=O)n(Cc3ccccc3Cl)c(=O)n2C)n1C", "Potency": "7.94 µM (active)"}, {"smiles": "COc1ccc(OC)c([C@H](O)CNC(=O)CN)c1", "activity change, negative = inhibition": "-13.6% [at 20 µM] (inactive)"}, {"smiles": "CC(C)(C)C1C/C(=C/c2ccco2)C(=O)/C(=C/c2ccco2)C1", "note": "(stereo not given)", "Potency": "22.4 µM (active)"}, {"smiles": "CN1C(=O)C[C@H](c2ccccc2)C1=O", "activity change, negative = inhibition": "4.96% (inactive)"}, {"smiles": "Cc1ccc(Cl)cc1N1CCN(C(=O)CN2C(=O)COc3ccc(S(=O)(=O)N4CCOCC4)cc32)CC1", "activity change, negative = inhibition": "-5.14% (inactive)"}, {"smiles": "COc1cc(OC)cc(C(=O)Nc2cc3nn(-c4ccccc4)nc3cc2Cl)c1", "activity change, negative = inhibition": "-7.39% (inactive)"}, {"smiles": "C[C@H]1C[C@H]2[C@@H]3CCC4=CC(=O)C=C[C@]4(C)[C@@H]3C(=O)C[C@]2(C)[C@@]1(O)C(=O)CO", "activity change, negative = inhibition": "10.2% (inactive)"}, {"smiles": "CCOC(=O)C1=CCC2C(=O)N(Cc3ccccc3)C(=O)C12", "note": "(stereo not given)", "activity change, negative = inhibition": "5.61% (inactive)"}, {"smiles": "Cc1cc2nc(NC(=O)c3ccc(S(=O)(=O)N4CCOCC4)cc3)sc2cc1C", "activity change, negative = inhibition": "-6.57% (inactive)"}, {"smiles": "CC1(C)S[C@@H]2[C@H](NC(=O)COc3ccccc3)C(=O)N2C1C(=O)OCc1ccccc1", "note": "(stereo not given in full)", "activity change, negative = inhibition": "4.77% (inactive)"}, {"smiles": "COC(=O)CCCCC1=CCC2C(=O)C=C(O)C2C1", "note": "(stereo not given)", "Potency": "12.6 µM (active)"}, {"smiles": "Cc1cccc(C)c1NC(=O)NC1=CCCN1C", "activity change, negative = inhibition": "-6.33% (inactive)"}, {"smiles": "CCOc1ccc(N/C(N)=N/c2nc(C)c(C)c(=O)[nH]2)cc1", "activity change, negative = inhibition": "4.49% (inactive)"}, {"smiles": "CCOC(=O)c1sc(NC(=O)/C=C/c2ccc(C(C)C)cc2)c(C(=O)OCC)c1C", "activity change, negative = inhibition": "-11.1% (inactive)"}, {"smiles": "Cc1ccc(-n2c(SCC(=O)NCCC3=CCCCC3)nc3n[nH]c(C)c3c2=N)cc1Cl", "activity change, negative = inhibition": "-5.74% (inactive)"}, {"smiles": "CCOC(=O)c1ccc(NC(=O)CCn2cnnn2)cc1", "activity change, negative = inhibition": "-0.58% (inactive)"}, {"smiles": "CCN1C(=O)c2cccc3c(S(=O)(=O)Nc4ccccc4O)ccc1c23", "Potency": "11.2 µM (active)"}, {"smiles": "Cc1ccnc(SC2CC(=O)N(c3ccccc3)C2=O)n1", "note": "(stereo not given)", "activity change, negative = inhibition": "-1.05% (inactive)"}, {"smiles": "Cc1cccc(NC(=O)CSc2nc(-c3ccco3)cc(C(F)(F)F)n2)c1C", "activity change, negative = inhibition": "8.96% (inactive)"}, {"smiles": "COc1cc(Cl)c(C)cc1Nc1nnc(-n2nc(C)cc2C)c2ccccc12", "activity change, negative = inhibition": "-3.1% (inactive)"}, {"smiles": "C=CCn1c(Cn2nnc3ccccc32)nnc1SCC(=O)N/N=C/c1cc(Br)cc(OC)c1O", "activity change, negative = inhibition": "28.5% (inactive)"}, {"smiles": "COc1ccc(OC)c(-c2noc(N3CCN(c4cc(Cl)ccc4C)CC3)n2)c1", "activity change, negative = inhibition": "-13% (inactive)"}, {"smiles": "COc1ccc(S(=O)(=O)NCc2cccn2Cc2cccc(C)c2)cc1Cl", "activity change, negative = inhibition": "-10.6% (inactive)"}, {"smiles": "Cc1ccc(Cn2c(CNC(=O)Cc3cccc(C)c3)nc3cccnc32)cc1", "activity change, negative = inhibition": "1.55% (inactive)"}, {"smiles": "NCCCCC(N)C(=O)O", "note": "(stereo not given)", "activity change, negative = inhibition": "-2.86% (inactive)"}, {"smiles": "CC(=O)OC1C([N+]2(C)CCCCC2)C[C@H]2C3CC[C@H]4C[C@H](OC(C)=O)C([N+]5(C)CCCCC5)CC4(C)C3CCC12C", "note": "(stereo not given in full)", "activity change, negative = inhibition": "4.13% (inactive)"}, {"smiles": "CCN1C(=O)c2ccccc2S(=O)c2ccc(C(=O)NCc3ccc(F)cc3)cc21", "note": "(stereo not given)", "activity change, negative = inhibition": "-0.753% (inactive)"}, {"smiles": "O=C(Nc1cccc(Cl)c1)c1csnn1", "activity change, negative = inhibition": "-8.09% (inactive)"}, {"smiles": "CN(C(=O)COC(=O)c1cc(-c2ccco2)nc2ccccc12)C1CCS(=O)(=O)C1", "note": "(stereo not given)", "Potency": "10 µM (active)"}, {"smiles": "Cn1c(=O)n(Cc2c(F)cccc2Cl)c(=O)c2c1nc1n2CCN1c1ccc(F)cc1", "activity change, negative = inhibition": "0.648% (inactive)"}, {"smiles": "O=C(Nc1ccccc1Cl)N1CCC(CN2CCCCC2)CC1", "activity change, negative = inhibition": "-5.88% (inactive)"}, {"smiles": "CCOc1cccc(CC(=O)N2CCc3c([nH]c4ccccc34)C2c2ccc(F)cc2)c1OCC", "note": "(stereo not given)", "activity change, negative = inhibition": "-4.77% (inactive)"}, {"smiles": "C=CC1=C(C(=O)O)N2C(=O)[C@@H](NC(=O)/C(=N\\OCC(=O)O)c3csc(N)n3)[C@H]2SC1", "Potency": "12.6 µM (active)"}, {"smiles": "COc1ccc(CCNC(=O)CCCCn2c(=O)c3ccccc3n(Cc3ccccc3)c2=O)cc1OC", "activity change, negative = inhibition": "-3.74% (inactive)"}, {"smiles": "CCOC(=O)c1ccccc1NC(=O)CCc1c(C)nc2c(c1C)c(=O)n(C)c(=O)n2C", "activity change, negative = inhibition": "-6.2% (inactive)"}, {"smiles": "Oc1ccc(Cl)c2c1CCC2", "activity change, negative = inhibition": "2.44% (inactive)"}, {"smiles": "COc1cc(C(=O)N2CCC(c3ccncc3)CC2)cc(OC)c1OC", "activity change, negative = inhibition": "-16% (inactive)"}, {"smiles": "COc1ccc(C2(C#N)CCC(C(=O)O)CC2)cc1OC1CCCC1", "note": "(stereo not given)", "activity change, negative = inhibition": "86.3% (inactive)"}, {"smiles": "C[C@]12CC[C@@H]3c4ccc(O)cc4C[C@@H](CCCCCCCCCS(=O)CCCC(F)(F)C(F)(F)F)C3[C@@H]1CC[C@@H]2O", "note": "(stereo not given in full)", "activity change, negative = inhibition": "1.78% (inactive)"}, {"smiles": "C=C(C)C(=O)Nc1cccc(C2=NOC3(C2)C[C@H](C(N)=O)N(C(=O)C(c2ccccc2)c2ccccc2)C3)c1", "note": "(stereo not given in full)", "Potency": "14.1 µM (active)"}, {"smiles": "Cc1cccc(C(=O)Nc2ccc(-c3nc4ccccc4s3)c(C)c2)c1", "activity change, negative = inhibition": "7.67% (inactive)"}, {"smiles": "C=CC1=C(C(=O)O)N2C(=O)[C@@H](NC(=O)/C(=N/OCC(=O)O)c3csc(N)n3)[C@H]2SC1", "Potency": "12.6 µM (active)"}, {"smiles": "CC(C)CCN(C(=O)Nc1ccc(Cl)c(Cl)c1)C(C)c1cccs1", "note": "(stereo not given)", "activity change, negative = inhibition": "6.32% (inactive)"}, {"smiles": "O=C1CSC(=S)N1/N=C/c1ccc(O)c([N+](=O)[O-])c1", "activity change, negative = inhibition": "-1.11% (inactive)"}, {"smiles": "COc1ccnc(C[S@@](=O)[C@@H]2Nc3ccc(OC(F)F)cc3N2)c1OC", "activity change, negative = inhibition": "1.84% (inactive)"}, {"smiles": "COc1ccc2oc(C(=O)NCC(Cc3ccccc3)N(C)C)c(C)c2c1", "note": "(stereo not given)", "activity change, negative = inhibition": "11% (inactive)"}, {"smiles": "COc1ccc(N2CCN(S(=O)(=O)CCNC(=O)C(c3ccccc3)c3ccccc3)CC2)cc1", "activity change, negative = inhibition": "6.36% (inactive)"}, {"smiles": "COc1cccc(-n2c(SCC(=O)NC3CCCCC3)nc3n[nH]c(C)c3c2=N)c1", "Potency": "10 µM (active)"}, {"smiles": "CCNCCC(=O)N1c2ccccc2Sc2ccc(NC(=O)OCC)cc21", "Potency": "11.2 µM (active)"}, {"smiles": "COc1cc(Cl)c(C)cc1NC(=O)CCc1nc2cccnc2n1Cc1cccs1", "activity change, negative = inhibition": "0.67% (inactive)"}, {"smiles": "NNc1nnc(Cc2ccncc2)c2ccccc12", "activity change, negative = inhibition": "-2.67% (inactive)"}, {"smiles": "Cc1ccc(Cl)cc1NC(=O)CCC(=O)N1CC(C)Sc2ccccc21", "note": "(stereo not given)", "activity change, negative = inhibition": "8.36% (inactive)"}]}]}
